# Source: PubChem (National Center for Advancing Translational Sciences (NCATS))
# HT1080 IDH1KD tx = HT-1080 IDH1 knockdown cell toxicity (counter line) | HT-1080 IDH1 knockdown viability, ATP luminescence, 48 h | Potency, µM (doses to about 46.1 µM), inactives show at the highest dose activity, negative = toxicity, hits mostly cytotoxic | hit rate 2% among 360,000 | AID 686971;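 further: 0% = DMSO wells and -100% = cell-free medium wells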
#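 HT-1080-IDH1KD cells (IDH1 knocked down), 750/well in RPMI with 5% FBS, treated with compound 48 h at 37 degrees C. Viability by CellTiter-Glo luminescence, normalised to DMSO and no-cell wells; concentration-response curves classed.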
# ATXN viability = reduces viability in counter-screen for ATXN expression inhibitors | S2 cells (HEK-293 line with an ATXN2-luciferase reporter) viability, CellTiter-Fluor protease fluorescence, 24 h | Potency, µM (doses to about 56.7 µM), usual class: cytotoxic | hit rate 0.49% among 400,000; further: nearly all actives have a fitted effect of over 40% in size
# HT1080NT lethal = kills 2HG-producing HT-1080-NT fibrosarcoma cells | HT-1080-NT fibrosarcoma viability, CellTiter-Glo ATP luminescence, 48 h | Potency, µM (series often up to 46.1 µM), for the others: at the highest dose activity, negative = less viability, most hits filed as cytotoxic | AID 686970 | hit rate 1.6% among 360,000;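 further: NT is the 2HG producing partner of a matched IDH1 knockdown line; 0% = DMSO-treated cells and -100% = media-only wells without cells; nearly all actives have a fitted effect of over 55% in size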
#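 Luminescent CellTiter-Glo readout after 48 hours of compound exposure at 37 degrees C defined viability of HT-1080-NT cells. Activity was normalized to DMSO wells and cell-free media wells; concentration-response curves were fitted and assigned curve classes.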
# TGFb SMAD3 inh = inhibitors of TGF-b signaling | HepG2 CAGA-GFP TGF-b/SMAD3 reporter, GFP fluorescence, 18 h; TGF-beta stimulated, 500 pg/mL final | Potency, µM (titrated, usually from 46.1 µM), without a hit: at the highest dose activity, negative = inhibition, actives largely listed as inhibitors | hit rate 1.2% among 410,000; further: on the % scale 0 is the no-effect control and ±100 the full control effect; nearly all actives have a fitted effect of over 65% in size
#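 Cell-based qHTS in HEPG2 carrying a CAGA-GFP Smad reporter; compounds added before 500 pg/mL final TGF-beta, 18 h incubation at 37 degrees C, GFP fluorescence quantified per cell by imaging cytometry.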
# HepG2 tox = HepG2 cytotoxicity, counter-screen for TGF-b inhibitors | HepG2 CAGA-GFP viability, ATP luminescence, 18 h | Potency, µM (top dose mostly 46.1 µM), without a hit: at the top dose activity change, negative = cytotoxicity, most hits filed as cytotoxic | hit rate 0.76% among 410,000
#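 HepG2 CAGA-GFP cells (1000/well, DMEM with 1% FBS) received compound, then TGF-beta at 500 pg/mL final, and were incubated 18 hours at 37 degrees C. Viability was read by CellTiter-Glo luminescence. Media-only wells were set as complete cell-killing and DMSO as no toxicity.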
# ATXN2 expr inh = ATXN2 expression inhibition; HEK-293 ATXN2-luciferase reporter, luminescence, 24 h; Potency, µM (series often up to 57 µM), for the others: at the highest dose activity change, negative = inhibition, hits mostly inhibitors; hit rate 0.72% among 360,000; further: on the % scale 0 is the no-effect control and ±100 the full control effect; nearly all actives have a fitted effect of over 55% in size
#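 qHTS (up to 57 uM final) was run with 24 h compound exposure of reporter cells at 37 °C. Each well was multiplexed: SteadyGlo luminescence measured ATXN2-luciferase expression after a fluorogenic Gly-Phe-AFC viability readout (25 uM final).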
# Numbers without * were called inactive; i = inactive; ? = inconclusive; / = no result given. Shown are actives, neighbours in structure and some others; about 3.8% of the full set was active somewhere. The call rests on the fitted dose curve; in most records, active means well fitted curve in the direction sought with a large enough effect; inconclusive means small, poorly fitted or top-dose-only effect, or another doubt; inactive means no such curve, though single readings can be large; an effect the other way counts as inactive or inconclusive. Potency means the concentration at half of the fitted maximal effect.
SMILES,HT1080 IDH1KD tx,ATXN viability,HT1080NT lethal,TGFb SMAD3 inh,HepG2 tox,ATXN2 expr inh
Cc1nn(-c2ccccc2)c2sc(C(=O)Nc3cccc(Br)c3)cc12,/,i,/,-13%,6%,-17%
O=C(c1ccccc1)N1CCC(c2nc(-c3ccc(S(=O)(=O)N4CCOCC4)cc3)no2)CC1,-12%,?,-2%,-25%,-35%,-20%
O=C(/C=C/c1cccnc1)c1cccc(O)c1,?,/,21µM*,?,-50%,?
CCOC(=O)N1CCC(n2c(=O)[nH]c3cc(Cl)ccc32)CC1,/,i,/,/,/,?
Cc1ccccc1NC1=NC2(CCCC2)N=C(N)N1,0%,i,2%,-1%,2%,-32%
O=C(NNC(=O)c1cc(-c2ccccc2)nc2ccccc12)Nc1cccc(Cl)c1,?,?,18µM*,?,-34%,-26%
O=C(C[n+]1cccc(Br)c1)c1cccc([N+](=O)[O-])c1,/,/,/,38%,7%,/
C[C@@H]1CCCCO[C@@H](CN(C)Cc2ccc(Cl)c(Cl)c2)[C@@H](C)CN([C@H](C)CO)C(=O)c2cc(NC(=O)CCC(F)(F)F)ccc2O1,?,?,?,?,-25%,?
O=C(CCN1C(=O)/C(=C/c2ccccc2Cl)SC1=S)Nc1cccnc1,-14%,i,-3%,8%,2%,/
CCOc1ccc(CCN2C(=S)N([C@@H](Cc3ccc(O)cc3)CN3CCCC3CN3C(=S)NC[C@@H]3Cc3ccc(O)cc3)C[C@@H]2CC(C)C)cc1 (stereo partly drawn),-29%,i,-19%,?,0%,?
CCc1ccc(S(=O)(=O)c2nnn3c2nc(NCCc2ccccc2)c2sccc23)cc1,/,/,/,-20%,-12%,/
CCc1cccc2c(C(=O)CN3C(=O)N(C)C4(CCCCC4)C3=O)c[nH]c12,16µM*,i,18µM*,?,-48%,-7%
O=C(CCBr)Nc1cccc2cccnc12,/,/,/,0%,-8%,/
CCCCN(CCCC)S(=O)(=O)c1ccc(C(=O)Nc2nnc(COC)o2)cc1,12µM*,?,?,?,-17%,-36%
Cc1cc(Oc2ccccc2)nc(C#N)n1,24%,/,20%,/,/,/
Cc1ccc(-n2c(SCC(=O)N/N=C/c3c(C)nn(-c4ccccc4)c3C)nc3ccccc3c2=O)cc1,-22%,?,-17%,?,-39%,-23%
O=S(=O)(c1ccc(Cl)cc1)N1CCN(Cc2c[nH]c3ccccc23)CC1,3%,/,-1%,-9%,2%,/
Oc1[nH]c2c(Cl)cc(Cl)cc2c1N=NC(=S)NCC1CCCO1 (stereo not drawn),-15%,?,-8%,?,-4%,21µM*
C=C[C@]1(C)C=C2C(=O)[C@@]3(O)OC(=O)[C@@]4(CCCC(C)(C)[C@H]34)[C@@]2(O)CC1,2.9µM*,1.8µM*,2.9µM*,?,5.6µM*,1.6µM*
COc1ccc(OC)c(Nc2nc(NCc3ccco3)c3ccccc3n2)c1,?,/,21µM*,?,-53%,32µM*
COc1cccc(NC(=O)CSc2nc3c(oc4ccccc43)c(=O)n2Cc2ccco2)c1,/,i,/,-33%,-19%,-26%
CCc1cc(SC#N)cc(C)c1NC(=O)CCl,?,?,?,7.1µM*,-88%,?
Cc1csc(NCC(=O)c2c(C)[nH]c3ccccc23)n1,/,/,/,-1%,-33%,/
CC[C@]1(c2ccccc2OC)ON(c2ccccc2C(F)(F)F)C1=O,?,/,-27%,10µM*,16µM*,?
COC(=O)C1CCN(Cc2ccc3c(c2)CN(C(=O)c2cc(C)on2)CCO3)CC1,/,i,/,/,/,/
SMILES,HT1080 IDH1KD tx,ATXN viability,HT1080NT lethal,TGFb SMAD3 inh,HepG2 tox,ATXN2 expr inh
CC(C)Nc1ncnc2c1ncn2[C@H]1CN(Cc2ccc(-c3ccccc3)cc2)C[C@@H](CO)O1,?,i,?,-10%,-26%,?
Cc1ccc(-c2csc(NC(=O)CCNC(=O)c3ccccc3Cl)n2)cc1,-18%,?,-10%,?,-21%,/
Nc1ccn([C@@H]2O[C@H](CO)[C@@H](O)[C@H]2O)c(=O)n1,4%,i,-18%,-4%,4%,?
C#CCN1C=C(C(=O)OCC)C(C)NS1(=O)=O (stereo not drawn),11%,i,15%,30%,3%,9%
Cc1ccc(-c2csc(NC(=O)c3cc([N+](=O)[O-])ccc3N3CCOCC3)n2)cc1,4%,i,-9%,2%,5%,/
Cc1cc(C)cc(N2C(=O)CC(Sc3nnnn3-c3ccccc3)C2=O)c1 (stereo not drawn),2.5µM*,?,7.1µM*,-10%,-95%,?
FC(F)(F)c1cccc(Nc2c3c(nc4ccc(Cl)cc24)CCC3)c1,/,/,/,18µM*,-75%,/
CC(C)(C)OC(=O)NCc1ccc(CNC(=O)c2nc[nH]c2C(=O)N2CCN(C(=O)OC(C)(C)C)CC2)cc1,2%,18µM*,-3%,?,-3%,?
CCC(C)n1c(NC(=O)c2ccccc2)c(C#N)c2nc3ccccc3nc21 (stereo not drawn),16µM*,?,18µM*,?,8%,-33%
COc1ccc(-c2noc(CCCC(=O)O)n2)cc1,-2%,i,-2%,-10%,-5%,4µM*
CCN(c1ccccc1)S(=O)(=O)c1cc(C(=O)Nc2ccc(F)c(F)c2)ccc1F,?,?,15µM*,11µM*,-30%,?
COc1ccc(N2CCN(CC(O)COc3ccc(C(C)C)c(C)c3)CC2)cc1 (stereo not drawn),/,?,/,?,-24%,-19%
CCCN(CCC)C(=S)NC(=O)c1ccc(Cl)cc1Cl,2.5µM*,i,3.2µM*,?,-18%,-24%
O=c1cc(C(Cl)(Cl)Cl)oc2c1ccc1ccccc12,12µM*,/,16µM*,-27%,-50%,?
COc1ccc(NC(=O)CSc2nc(-c3cccc(C)c3)[nH]c2-c2ccccc2)cc1OC,/,?,/,11µM*,-19%,?
CC1CC(C)(C)Nc2ccc(OC(=O)c3ccco3)cc21 (stereo not drawn),23µM*,i,18µM*,?,-102%,?
Cc1ccc(S(=O)(=O)Nc2cc(Br)cc3cccnc23)cc1,/,/,/,?,-26%,/
